Activity calls are given as the source filed them. How the source made its calls: active means hit-call score of the fitted dose curve at least 0.9, where 1 is the maximum; inactive means score below 0.9.
Legend:
[1] = APR_HepG2_CellLoss_72hr: Apredica 72-hour HepG2 Assay for Cell Loss (AID 2282915); conditions: high-content imaging
How it was run: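 HepG2 cells exposed 72 h to compound at 0.39–200 uM (10 concentrations, duplicate) in 0.5% DMSO. Fixed with 3.7% formaldehyde and Hoechst 33342-stained. Imaged at 20x; nuclear count gives cell number, fitted bidirectionally versus DMSO.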

[2] = APR_HepG2_P-H2AX_72hr: Apredica 72-hour HepG2 Assay for H2AX Phosphorylation (AID 2282916); conditions: imaging, actives raise or lower the signal;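 further: phospho-histone H2A.x immunostain intensity per cell marking DNA damage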
How it was run: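 Phospho-histone H2A.x immunofluorescence, multiplexed with Hoechst and c-Jun, quantified by high-content imaging. Compounds applied to HepG2 for 72 h across ten concentrations (0.39–200 uM, 0.5% DMSO), in duplicate; DMSO baseline.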

[3] = APR_HepG2_MitoMembPot_72hr: Apredica 72-hour HepG2 Assay for Mitochondrial Membrane Potential (AID 2282917); conditions: imaging, actives raise or lower the signal
How it was run: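 HepG2 cells dosed 72 hr with compound at 0.39–200 uM in duplicate, 0.5% v/v DMSO final. Mitochondria stained with 250 nM MitoTracker Red CMXRos for 30 min before formaldehyde fixation, imaged by high-content fluorescence; bidirectional fit versus DMSO.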

[4] = APR_HepG2_MitoticArrest_72hr: Apredica 72-hour HepG2 Assay for Mitotic Arrest (AID 2282918); conditions: high-content imaging, actives raise or lower the signal
How it was run: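 HepG2 cells were exposed for 72 hr to compound at 0.39–200 uM (10 concentrations, duplicate) in 0.5% v/v DMSO, fixed in 3.7% formaldehyde, immunostained for phospho-histone H3 with Hoechst 33342 and imaged by high-content fluorescence; bidirectional fits versus DMSO.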

[5] = APR_HepG2_MicrotubuleCSK_72hr: Apredica 72-hour HepG2 Assay for Microtubule CSK Stabilty (AID 2282919); conditions: HepG2 microtubule cytoskeleton, high-content imaging, actives raise or lower the signal
How it was run: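 HepG2, 72 hr cmpd exposure, 0.39–200 uM (10 pts, duplicate), 0.5% DMSO. 3.7% formaldehyde fix, 0.5% Triton perm, anti-alpha-tubulin/Cy5 plus Hoechst. HCS fluorescence intensity; bidirectional fit vs DMSO baseline; taxol as positive control.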

[6] = APR_HepG2_P-H2AX_24hr: Apredica 24-hour HepG2 Assay for H2AX Phosphorylation (AID 2282920); conditions: high-content imaging, actives raise or lower the signal
How it was run: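 HepG2 human liver cells were exposed for 24 hr to compounds at 0.39–200 uM in duplicate, with 0.5% v/v DMSO final. Fixed cells were immunostained for phospho-histone H2A.x plus Hoechst 33342, imaged by HCS fluorescence, and fitted bidirectionally against DMSO.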

[7] = APR_HepG2_StressKinase_72hr: Apredica 72-hour HepG2 Assay for Stress Kinase (AID 2282921); conditions: HepG2 stress kinase (phospho-c-Jun) imaging, actives raise or lower the signal
How it was run: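 Stress kinase signal is phospho-c-Jun immunofluorescence (1:500 primary, Cy3 secondary) in fixed, permeabilized human HepG2 cells imaged at 20x. Exposure lasted 72 hr over ten concentrations from 0.39 to 200 uM, 0.5% DMSO, in duplicate. Bidirectional fit versus DMSO.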

[8] = APR_HepG2_StressKinase_24hr: Apredica 24-hour HepG2 Assay for Stress Kinase (AID 2282922); conditions: HepG2 stress kinase (phospho-c-Jun) imaging, actives raise or lower the signal
How it was run: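 Read-out: phospho-c-Jun immunofluorescence (Cy3 secondary) quantified by high-content imaging at 20x, nuclei defined by Hoechst 33342. Human HepG2 liver cells dosed 24 hr, 0.39–200 uM, DMSO 0.5% v/v; gain or loss of signal fitted relative to DMSO.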

[9] = APR_HepG2_p53Act_72hr: Apredica 72-hour HepG2 Assay for p53 Activation (AID 2282923); conditions: high-content imaging, actives raise or lower the signal;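 further: average cellular p53 protein immunofluorescence intensity in HepG2 cells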
How it was run: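 After 72 h with compound (ten points, 0.39 to 200 uM, final DMSO 0.5% v/v), fixed HepG2 cells were labelled with sheep anti-p53 and Hoechst 33342 and imaged; gain or loss versus DMSO scored.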

[10] = APR_HepG2_MitoMass_72hr: Apredica 72-hour HepG2 Assay for Mitochondrial Mass (AID 2282924); conditions: high-content imaging, actives raise or lower the signal;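 further: MitoTracker Red CMXRos stain intensity per cell imaged as mitochondrial mass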
How it was run: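 Read-out: MitoTracker Red fluorescence intensity from automated imaging (20x, six fields per well) in human HepG2 liver cells. Dosing ran 72 hr, 0.39–200 uM, 0.5% DMSO; bidirectional curve fitting versus DMSO baseline.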

[11] = APR_HepG2_NuclearSize_72hr: Apredica 72-hour HepG2 Assay for Nuclear Size (AID 2282925); conditions: high-content imaging, actives raise or lower the signal
How it was run: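 Read-out: nuclear diameter from Hoechst 33342 images (ArrayScan, 20x, six fields/well), via cell-cycle image analysis. HepG2 were dosed 0.39–200 uM for 72 hr in 0.5% DMSO. Bidirectional fit relative to DMSO.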

[12] = ATG_CRE_CIS: Attagene CIS-FACTORIAL HepG2 Assay for human cAMP Responsive Element (CRE) binding protein 3 (AID 2282926); conditions: HepG2 CRE cis-reporter, Attagene multiplexed mRNA; actives raise or lower the signal
How it was run: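 Capillary electrophoresis of 6-FAM-labelled, HpaI-digested PCR products quantified reporter transcripts. These came from HepG2 transiently transfected with cis-element reporters and exposed to test chemicals for 24 hours, with DMSO defining baseline activity.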

[13] = target: CCAAT/enhancer-binding protein beta (Homo sapiens) (UniProt P17676); test: ATG_C_EBP_CIS: Attagene CIS-FACTORIAL HepG2 Assay for human CCAAT/Enhancer Binding Protein (C/EBP) beta (AID 2282927); conditions: HepG2 Attagene cis-factorial transcription factor reporter; actives raise or lower the signal
How it was run: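 Transiently transfected HepG2 (MRTU library, endogenous TF-driven promoters); 24 h dosing; total RNA → oligo(dT) RT → PCR → 6-FAM primer extension → HpaI digest → CE; fit bidirectionally vs DMSO.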

[14] = ATG_CMV_CIS: Attagene CIS-FACTORIAL HepG2 Assay for human CMV (Internal Marker) (AID 2282928); conditions: HepG2 CMV promoter reporter, transcription factor profiling; actives raise or lower the signal;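 further: endpoint acts as a background internal control marker rather than a target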
How it was run: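 Readout: fluorescent reporter cDNA fragments separated by capillary electrophoresis after RT-PCR and HpaI cut. Cells: HepG2 carrying transfected cis-promoter reporter constructs, dosed 24 h. Endpoint serves as background internal-marker control, fit bidirectionally versus DMSO.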

[15] = ATG_DR4_LXR_CIS: Attagene CIS-FACTORIAL HepG2 Assay for human Liver X Receptor (LXR), DR4 submotif (AID 2282929); conditions: HepG2 Attagene DR4 cis-reporter, mRNA transcription; actives raise or lower the signal
How it was run: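 The endpoint is DR4-element-driven reporter transcripts after 24 h chemical exposure of transfected HepG2 cells. These were measured via RT-PCR and capillary electrophoresis, and gain or loss of signal was fitted relative to DMSO controls.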

[16] = target: Aryl hydrocarbon receptor (Homo sapiens) (UniProt P35869); test: ATG_Ahr_CIS: Attagene CIS-FACTORIAL HepG2 Assay for human Aryl Hydrocarbon Receptor (Ahr) (AID 2282930); conditions: HepG2 AhR cis-factorial reporter transcription; actives raise or lower the signal
How it was run: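 Read-out: reporter mRNA quantified by RT-PCR with fluorescent primer extension and capillary electrophoresis. Human HepG2 liver cells carried transfected cis-promoter reporter units and were exposed to chemical for 24 h; gain or loss fitted relative to DMSO.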

[17] = ATG_AP_1_CIS: Attagene CIS-FACTORIAL HepG2 Assay for human Activator Protein 1 (AP-1) (AID 2282931); conditions: HepG2 Attagene cis-factorial AP-1 reporter mRNA; actives raise or lower the signal
How it was run: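 Readout is reporter transcript level from endogenous transcription factor activity, quantified by RT-PCR with fluorescent primer extension and capillary electrophoresis. Transiently transfected HepG2 cells, 24 h exposure. Curves fitted both directions versus DMSO.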

[18] = ATG_AP_2_CIS: Attagene CIS-FACTORIAL HepG2 Assay for human Activator Protein 2 (AP-2) (AID 2282932); conditions: HepG2 AP-2 cis-reporter, Attagene transcription factor profiling; actives raise or lower the signal
How it was run: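 Liver-derived HepG2 line, cis-reporter system measuring endogenous factors; 24 h dosing; reporter mRNA detected by fluorescent RT-PCR and capillary electrophoresis.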

[19] = ATG_BRE_CIS: Attagene CIS-FACTORIAL HepG2 Assay for human Bone Morphogenetic Protein (BMP) Response Element (BRE) (AID 2282933); conditions: HepG2 BMP response element reporter, Attagene transcription factor profiling; actives raise or lower the signal
How it was run: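 Endogenous transcription factor activity at a BMP response element was monitored in transfected HepG2 cells 24 h after dosing. Fluorescent RT-PCR products were resolved by capillary electrophoresis, and activity was fitted in both directions versus DMSO.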

[20] = target: Retinoic acid receptor alpha (Homo sapiens) (UniProt P10276); test: ATG_DR5_RAR_CIS: Attagene CIS-FACTORIAL HepG2 Assay for human Retinoic Acid Receptor Alpha (RARE), DR5 submotif (AID 2282934); conditions: HepG2 Attagene cis-factorial RARE DR5 reporter, mRNA; actives raise or lower the signal;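 on AC50: reporter responds to endogenous RAR alpha beta and gamma in HepG2 not RARA alone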
How it was run: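 Read-out: DR5-driven reporter transcript measured by RT-PCR, 6-FAM primer extension, HpaI digest and capillary electrophoresis. Human HepG2 liver cells carry transiently transfected cis-element reporter constructs; dosing lasts 24 h. Gain or loss of signal fitted against DMSO baseline.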

Chain of CCAAT/enhancer-binding protein beta (Homo sapiens) (P17676 whole entry, looked up): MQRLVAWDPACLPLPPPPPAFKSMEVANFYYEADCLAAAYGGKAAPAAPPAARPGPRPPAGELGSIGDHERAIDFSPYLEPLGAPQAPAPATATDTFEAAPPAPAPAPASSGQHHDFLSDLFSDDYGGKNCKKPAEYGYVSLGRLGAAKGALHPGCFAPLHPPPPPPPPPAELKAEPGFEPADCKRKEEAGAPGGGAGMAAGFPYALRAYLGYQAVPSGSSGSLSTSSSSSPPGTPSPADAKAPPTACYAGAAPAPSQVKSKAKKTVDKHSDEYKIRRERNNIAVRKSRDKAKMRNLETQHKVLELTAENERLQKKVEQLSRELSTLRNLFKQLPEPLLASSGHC
Chain of Retinoic acid receptor alpha (Homo sapiens) (P10276 whole entry, looked up): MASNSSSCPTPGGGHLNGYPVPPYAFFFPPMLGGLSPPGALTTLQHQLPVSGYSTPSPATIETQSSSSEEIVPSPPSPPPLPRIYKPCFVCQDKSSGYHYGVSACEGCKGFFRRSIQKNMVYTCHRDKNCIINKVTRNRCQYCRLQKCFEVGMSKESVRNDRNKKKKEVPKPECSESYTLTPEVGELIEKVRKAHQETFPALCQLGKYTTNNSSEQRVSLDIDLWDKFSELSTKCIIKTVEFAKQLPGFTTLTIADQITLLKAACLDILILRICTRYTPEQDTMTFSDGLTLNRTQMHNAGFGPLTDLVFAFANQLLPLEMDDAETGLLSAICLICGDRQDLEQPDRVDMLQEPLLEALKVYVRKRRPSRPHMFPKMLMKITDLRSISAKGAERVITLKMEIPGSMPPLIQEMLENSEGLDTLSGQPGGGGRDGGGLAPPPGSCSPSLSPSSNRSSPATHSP
Chain of Aryl hydrocarbon receptor (Homo sapiens) (P35869 whole entry, looked up): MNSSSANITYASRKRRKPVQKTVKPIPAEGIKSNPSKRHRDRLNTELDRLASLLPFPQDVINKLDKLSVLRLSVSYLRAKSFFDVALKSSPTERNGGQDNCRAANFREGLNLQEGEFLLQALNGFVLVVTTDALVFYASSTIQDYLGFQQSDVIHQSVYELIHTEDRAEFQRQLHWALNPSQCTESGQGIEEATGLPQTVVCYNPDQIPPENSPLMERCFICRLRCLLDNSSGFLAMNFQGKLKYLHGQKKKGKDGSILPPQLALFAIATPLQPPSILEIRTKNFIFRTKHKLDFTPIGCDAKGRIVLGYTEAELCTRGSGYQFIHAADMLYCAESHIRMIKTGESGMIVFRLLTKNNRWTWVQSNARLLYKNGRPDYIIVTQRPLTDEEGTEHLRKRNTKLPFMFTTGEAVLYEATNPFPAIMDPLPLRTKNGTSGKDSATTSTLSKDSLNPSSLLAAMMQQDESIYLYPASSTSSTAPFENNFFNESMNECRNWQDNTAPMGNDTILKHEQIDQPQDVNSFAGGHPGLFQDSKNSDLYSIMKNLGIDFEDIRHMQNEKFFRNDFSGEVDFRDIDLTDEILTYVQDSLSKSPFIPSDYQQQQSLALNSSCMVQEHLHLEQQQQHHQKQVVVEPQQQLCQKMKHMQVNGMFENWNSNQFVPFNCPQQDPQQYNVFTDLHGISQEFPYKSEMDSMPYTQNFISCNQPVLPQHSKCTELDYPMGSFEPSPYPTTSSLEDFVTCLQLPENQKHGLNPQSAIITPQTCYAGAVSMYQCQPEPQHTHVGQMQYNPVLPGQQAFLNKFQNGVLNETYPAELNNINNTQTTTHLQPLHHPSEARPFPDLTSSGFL

SMILES: CCOCN(C(=O)CCl)c1c(C)cccc1CC
- AC50 [1]: 9.99 µM (active)
- outcome [2]: inactive
- outcome [3]: inactive
- AC50 [4]: 93 µM (active)
- AC50 [5]: 13.9 µM (active)
- AC50 [6]: 30.9 µM (active)
- outcome [7]: inactive
- outcome [8]: inactive
- outcome [9]: inactive
- outcome [10]: inactive
- outcome [11]: inactive
- outcome [12]: inactive
- outcome [13]: inactive
- outcome [14]: inactive
- outcome [15]: inactive
- outcome [16]: inactive
- outcome [17]: inactive
- outcome [18]: inactive
- outcome [19]: inactive
- outcome [20]: inactive

SMILES: COC(=O)c1ccccc1S(=O)(=O)NC(=O)N(C)c1nc(C)nc(OC)n1
- outcome [1]: inactive
- outcome [2]: inactive
- outcome [3]: inactive
- outcome [4]: inactive
- outcome [5]: inactive
- outcome [6]: inactive
- outcome [7]: inactive
- outcome [8]: inactive
- outcome [9]: inactive
- outcome [10]: inactive
- outcome [11]: inactive
- outcome [12]: inactive
- outcome [13]: inactive
- outcome [14]: inactive
- outcome [15]: inactive
- outcome [16]: inactive
- outcome [17]: inactive
- outcome [18]: inactive
- outcome [19]: inactive
- outcome [20]: inactive

SMILES: O=C(NC(=O)c1c(F)cccc1F)Nc1ccc(OC(F)(F)C(F)OC(F)(F)F)c(Cl)c1 (configuration not stated)
- outcome [1]: inactive
- outcome [2]: inactive
- outcome [3]: inactive
- outcome [4]: inactive
- outcome [5]: inactive
- outcome [6]: inactive
- outcome [7]: inactive
- outcome [8]: inactive
- outcome [10]: inactive
- outcome [11]: inactive
- outcome [12]: inactive
- outcome [13]: inactive
- outcome [14]: inactive
- outcome [15]: inactive
- outcome [16]: inactive
- outcome [17]: inactive
- outcome [18]: inactive
- AC50 [19]: 14.2 µM (active)

SMILES: CCC(C)Nc1c([N+](=O)[O-])cc(C(C)(C)C)cc1[N+](=O)[O-] (configuration not stated)
- AC50 [1]: 64.9 µM (active)
- outcome [2]: inactive
- outcome [3]: inactive
- outcome [4]: inactive
- AC50 [5]: 57.8 µM (active)
- outcome [6]: inactive
- outcome [7]: inactive
- outcome [8]: inactive
- outcome [10]: inactive
- outcome [11]: inactive
- AC50 [12]: 7.44 µM (active)
- outcome [13]: inactive
- AC50 [14]: 24.1 µM (active)
- AC50 [15]: 36.4 µM (active)
- outcome [16]: inactive
- AC50 [17]: 43.3 µM (active)
- outcome [18]: inactive
- outcome [19]: inactive
- AC50 [20]: 6.5 µM (active)

SMILES: CNC(=O)Oc1ccccc1OC(C)C
- outcome [1]: inactive
- outcome [2]: inactive
- outcome [3]: inactive
- outcome [4]: inactive
- outcome [5]: inactive
- outcome [6]: inactive
- outcome [7]: inactive
- outcome [8]: inactive
- outcome [9]: inactive
- outcome [10]: inactive
- outcome [11]: inactive
- outcome [12]: inactive
- outcome [13]: inactive
- outcome [14]: inactive
- outcome [15]: inactive
- outcome [16]: inactive
- outcome [17]: inactive
- outcome [18]: inactive
- outcome [19]: inactive
- outcome [20]: inactive

SMILES: CC1(C)C(C=C(Cl)Cl)C1C(=O)OC(C#N)c1ccc(F)c(Oc2ccccc2)c1 (configuration not stated)
- outcome [1]: inactive
- outcome [2]: inactive
- outcome [3]: inactive
- outcome [4]: inactive
- outcome [5]: inactive
- outcome [6]: inactive
- outcome [7]: inactive
- outcome [8]: inactive
- outcome [9]: inactive
- outcome [10]: inactive
- outcome [11]: inactive
- outcome [12]: inactive
- outcome [13]: inactive
- outcome [14]: inactive
- AC50 [15]: 14.4 µM (active)
- outcome [16]: inactive
- outcome [17]: inactive
- outcome [18]: inactive
- outcome [19]: inactive
- AC50 [20]: 2.57 µM (active)

— PubChem BioAssay (EPA / NIEHS)
